# Experimental data from article PMC11062922 (Nature Chemical Biology, 2023).
# Where two headings read alike, the source gives them in different places.
# What was measured:
# [1] = tested on: ACVR1B; conditions: read-out: apparent Kd, n = 1
# [2] = tested on: AURKB; conditions: read-out: apparent Kd, n = 1
# [3] = compound concentrations:100 nM and 1000 nM (sheet 'Lestaurtinib' of Supplementary Table 1),run:Lestaurtinib_02339_R1,Plate:MR001
# [4] = compound concentrations:100 nM and 1000 nM (sheet 'Lestaurtinib' of Supplementary Table 1),run:Lestaurtinib_02364_R2,Plate:MR002
# [5] = compound concentrations:100 nM and 1000 nM (sheet 'Lestaurtinib' of Supplementary Table 1),run:Lestaurtinib_02364_R3,Plate:MR002
# [6] = compound concentrations:100 nM and 1000 nM (sheet 'Lestaurtinib' of Supplementary Table 1),run:Lestaurtinib_02367_R2,Plate:MR003
# [7] = compound concentrations:100 nM and 1000 nM (sheet 'Lestaurtinib' of Supplementary Table 1),run:Lestaurtinib_02381_R1,Plate:MR004
# [8] = compound concentrations:100 nM and 1000 nM (sheet 'Lestaurtinib' of Supplementary Table 1),run:Lestaurtinib_02437_R3,Plate:MR007
substance,measurement,setting,value
Lestaurtinib,potency estimated from few doses,[1]; [3],730 nM
same,potency estimated from few doses,[1]; [4],951 nM
same,potency estimated from few doses,[1]; [5],661 nM
same,potency estimated from few doses,"[1]; compound concentrations:100 nM and 1000 nM (sheet 'Lestaurtinib' of Supplementary Table 1),run:Lestaurtinib_02367_R1,Plate:MR003",671 nM
same,potency estimated from few doses,[1]; [6],684 nM
same,potency estimated from few doses,"[1]; compound concentrations:100 nM and 1000 nM (sheet 'Lestaurtinib' of Supplementary Table 1),run:Lestaurtinib_02367_R3,Plate:MR003",783 nM
same,potency estimated from few doses,[1]; [7],694 nM
same,potency estimated from few doses,"[1]; compound concentrations:100 nM and 1000 nM (sheet 'Lestaurtinib' of Supplementary Table 1),run:Lestaurtinib_02381_R3,Plate:MR004",515 nM
same,potency estimated from few doses,"[1]; compound concentrations:100 nM and 1000 nM (sheet 'Lestaurtinib' of Supplementary Table 1),run:Lestaurtinib_02422_R2,Plate:MR006",951 nM
same,potency estimated from few doses,"[1]; compound concentrations:100 nM and 1000 nM (sheet 'Lestaurtinib' of Supplementary Table 1),run:Lestaurtinib_02437_R1,Plate:MR007",592 nM
same,potency estimated from few doses,[1]; [8],740 nM
same,potency estimated from few doses,"[1]; compound concentrations:100 nM and 1000 nM (sheet 'Lestaurtinib' of Supplementary Table 1),run:Lestaurtinib_02438_R1,Plate:MR008",415 nM
same,potency estimated from few doses,"[1]; compound concentrations:100 nM and 1000 nM (sheet 'Lestaurtinib' of Supplementary Table 1),run:Lestaurtinib_02443_R2,Plate:MR009",855 nM
same,potency estimated from few doses,"[1]; compound concentrations:100 nM and 1000 nM (sheet 'Lestaurtinib' of Supplementary Table 1),run:Lestaurtinib_02443_R3,Plate:MR009",487 nM
same,potency estimated from few doses,"[1]; compound concentrations:100 nM and 1000 nM (sheet 'Lestaurtinib' of Supplementary Table 1),run:Lestaurtinib_02473_R1,Plate:MR010",479 nM
same,potency estimated from few doses,"[1]; compound concentrations:100 nM and 1000 nM (sheet 'Lestaurtinib' of Supplementary Table 1),run:Lestaurtinib_02473_R2,Plate:MR010",674 nM
same,potency estimated from few doses,"[1]; compound concentrations:100 nM and 1000 nM (sheet 'Lestaurtinib' of Supplementary Table 1),run:Lestaurtinib_02482_R1,Plate:MR011",665 nM
same,potency estimated from few doses,"[1]; compound concentrations:100 nM and 1000 nM (sheet 'Lestaurtinib' of Supplementary Table 1),run:Lestaurtinib_02487_R1,Plate:MR012",741 nM
same,potency estimated from few doses,"[1]; compound concentrations:100 nM and 1000 nM (sheet 'Lestaurtinib' of Supplementary Table 1),run:Lestaurtinib_02487_R2,Plate:MR012",754 nM
same,potency estimated from few doses,"[1]; compound concentrations:100 nM and 1000 nM (sheet 'Lestaurtinib' of Supplementary Table 1),run:Lestaurtinib_02487_R3,Plate:MR012",549 nM
same,potency estimated from few doses,"[1]; compound concentrations:100 nM and 1000 nM (sheet 'Lestaurtinib' of Supplementary Table 1),run:Lestaurtinib_02496_R2,Plate:MR013",776 nM
same,potency estimated from few doses,"[1]; compound concentrations:100 nM and 1000 nM (sheet 'Lestaurtinib' of Supplementary Table 1),run:Lestaurtinib_02496_R3,Plate:MR013",965 nM
same,potency estimated from few doses,"[1]; compound concentrations:100 nM and 1000 nM (sheet 'Lestaurtinib' of Supplementary Table 1),run:Lestaurtinib_02566_R1,Plate:MR014",386 nM
same,potency estimated from few doses,"[1]; compound concentrations:100 nM and 1000 nM (sheet 'Lestaurtinib' of Supplementary Table 1),run:Lestaurtinib_02566_R3,Plate:MR014",479 nM
same,potency estimated from few doses,"[1]; compound concentrations:100 nM and 1000 nM (sheet 'Lestaurtinib' of Supplementary Table 1),run:Lestaurtinib_02577_R3,Plate:MR016",422 nM
same,potency estimated from few doses,"[1]; compound concentrations:100 nM and 1000 nM (sheet 'Lestaurtinib' of Supplementary Table 1),run:Lestaurtinib_02584_R1,Plate:MR017",545 nM
same,potency estimated from few doses,"[1]; compound concentrations:100 nM and 1000 nM (sheet 'Lestaurtinib' of Supplementary Table 1),run:Lestaurtinib_02584_R2,Plate:MR017",970 nM
same,potency estimated from few doses,"[1]; compound concentrations:100 nM and 1000 nM (sheet 'Lestaurtinib' of Supplementary Table 1),run:Lestaurtinib_02584_R3,Plate:MR017",748 nM
same,potency estimated from few doses,"[1]; compound concentrations:100 nM and 1000 nM (sheet 'Lestaurtinib' of Supplementary Table 1),run:Lestaurtinib_02601_R1,Plate:MR018",559 nM
same,potency estimated from few doses,"[1]; compound concentrations:100 nM and 1000 nM (sheet 'Lestaurtinib' of Supplementary Table 1),run:Lestaurtinib_02601_R3,Plate:MR018",707 nM
same,potency estimated from few doses,"[1]; compound concentrations:100 nM and 1000 nM (sheet 'Lestaurtinib' of Supplementary Table 1),run:Lestaurtinib_02606_R1,Plate:MR019",628 nM
same,potency estimated from few doses,"[1]; compound concentrations:100 nM and 1000 nM (sheet 'Lestaurtinib' of Supplementary Table 1),run:Lestaurtinib_02606_R3,Plate:MR019",836 nM
same,potency estimated from few doses,"[1]; compound concentrations:100 nM and 1000 nM (sheet 'Lestaurtinib' of Supplementary Table 1),run:Lestaurtinib_02624_R1,Plate:MR020",613 nM
same,potency estimated from few doses,"[1]; compound concentrations:100 nM and 1000 nM (sheet 'Lestaurtinib' of Supplementary Table 1),run:Lestaurtinib_02624_R3,Plate:MR020",724 nM
same,potency estimated from few doses,"[1]; compound concentrations:100 nM and 1000 nM (sheet 'Lestaurtinib' of Supplementary Table 1),run:Lestaurtinib_02724_R1,Plate:MR021",624 nM
same,potency estimated from few doses,"[1]; compound concentrations:100 nM and 1000 nM (sheet 'Lestaurtinib' of Supplementary Table 1),run:Lestaurtinib_02724_R2,Plate:MR021",755 nM
same,potency estimated from few doses,"[1]; compound concentrations:100 nM and 1000 nM (sheet 'Lestaurtinib' of Supplementary Table 1),run:Lestaurtinib_02741_R3,Plate:MR023",712 nM
same,potency estimated from few doses,"[1]; compound concentrations:100 nM and 1000 nM (sheet 'Lestaurtinib' of Supplementary Table 1),run:Lestaurtinib_02748_R1,Plate:MR024",417 nM
same,potency estimated from few doses,"[1]; compound concentrations:100 nM and 1000 nM (sheet 'Lestaurtinib' of Supplementary Table 1),run:Lestaurtinib_02748_R2,Plate:MR024",745 nM
same,potency estimated from few doses,"[1]; compound concentrations:100 nM and 1000 nM (sheet 'Lestaurtinib' of Supplementary Table 1),run:Lestaurtinib_02752_R3,Plate:MR025",724 nM
same,potency estimated from few doses,"[1]; compound concentrations:100 nM and 1000 nM (sheet 'Lestaurtinib' of Supplementary Table 1),run:Lestaurtinib_02765_R1,Plate:MR026",811 nM
same,potency estimated from few doses,"[1]; compound concentrations:100 nM and 1000 nM (sheet 'Lestaurtinib' of Supplementary Table 1),run:Lestaurtinib_02765_R2,Plate:MR026",488 nM
same,potency estimated from few doses,"[1]; compound concentrations:100 nM and 1000 nM (sheet 'Lestaurtinib' of Supplementary Table 1),run:Lestaurtinib_02766_R3,Plate:MR027",495 nM
same,potency estimated from few doses,"[1]; compound concentrations:100 nM and 1000 nM (sheet 'Lestaurtinib' of Supplementary Table 1),run:Lestaurtinib_02768_R2,Plate:MR028",577 nM
same,potency estimated from few doses,"[1]; compound concentrations:100 nM and 1000 nM (sheet 'Lestaurtinib' of Supplementary Table 1),run:Lestaurtinib_02768_R3,Plate:MR028",533 nM
same,potency estimated from few doses,"[1]; compound concentrations:100 nM and 1000 nM (sheet 'Lestaurtinib' of Supplementary Table 1),run:Lestaurtinib_02795_R1,Plate:MR022",857 nM
same,potency estimated from few doses,"[1]; compound concentrations:100 nM and 1000 nM (sheet 'Lestaurtinib' of Supplementary Table 1),run:Lestaurtinib_02795_R2,Plate:MR022",563 nM
same,potency estimated from few doses,"[1]; compound concentrations:100 nM and 1000 nM (sheet 'Lestaurtinib' of Supplementary Table 1),run:Lestaurtinib_02795_R3,Plate:MR022",806 nM
same,potency estimated from few doses,"[1]; compound concentrations:100 nM and 1000 nM (sheet 'Lestaurtinib' of Supplementary Table 1),run:Lestaurtinib_02802_R1,Plate:MR029",480 nM
same,potency estimated from few doses,"[1]; compound concentrations:100 nM and 1000 nM (sheet 'Lestaurtinib' of Supplementary Table 1),run:Lestaurtinib_02802_R2,Plate:MR029",584 nM
same,potency estimated from few doses,"[1]; compound concentrations:100 nM and 1000 nM (sheet 'Lestaurtinib' of Supplementary Table 1),run:Lestaurtinib_02802_R3,Plate:MR029",656 nM
same,potency estimated from few doses,"[1]; compound concentrations:100 nM and 1000 nM (sheet 'Lestaurtinib' of Supplementary Table 1),run:Lestaurtinib_02896_R1,Plate:MR030",549 nM
same,potency estimated from few doses,"[1]; compound concentrations:100 nM and 1000 nM (sheet 'Lestaurtinib' of Supplementary Table 1),run:Lestaurtinib_02896_R3,Plate:MR030",494 nM
same,potency estimated from few doses,"[1]; compound concentrations:100 nM and 1000 nM (sheet 'Lestaurtinib' of Supplementary Table 1),run:Lestaurtinib_03172_R1,Plate:MR031",377 nM
same,potency estimated from few doses,"[1]; compound concentrations:100 nM and 1000 nM (sheet 'Lestaurtinib' of Supplementary Table 1),run:Lestaurtinib_03172_R2,Plate:MR031",568 nM
same,potency estimated from few doses,"[1]; compound concentrations:100 nM and 1000 nM (sheet 'Lestaurtinib' of Supplementary Table 1),run:Lestaurtinib_03172_R3,Plate:MR031",598 nM
same,potency estimated from few doses,"[1]; compound concentrations:100 nM and 1000 nM (sheet 'Lestaurtinib' of Supplementary Table 1),run:Lestaurtinib_03252_R2,Plate:MR032",547 nM
same,potency estimated from few doses,"[1]; compound concentrations:100 nM and 1000 nM (sheet 'Lestaurtinib' of Supplementary Table 1),run:Lestaurtinib_03260_R2,Plate:MR033",551 nM
same,potency estimated from few doses,"[1]; compound concentrations:100 nM and 1000 nM (sheet 'Lestaurtinib' of Supplementary Table 1),run:Lestaurtinib_03260_R3,Plate:MR033",778 nM
same,potency estimated from few doses,[2]; [3],261 nM
same,potency estimated from few doses,"[2]; compound concentrations:100 nM and 1000 nM (sheet 'Lestaurtinib' of Supplementary Table 1),run:Lestaurtinib_02339_R2,Plate:MR001",143 nM
same,potency estimated from few doses,"[2]; compound concentrations:100 nM and 1000 nM (sheet 'Lestaurtinib' of Supplementary Table 1),run:Lestaurtinib_02364_R1,Plate:MR002",260 nM
same,potency estimated from few doses,[2]; [4],159 nM
same,potency estimated from few doses,[2]; [5],220 nM
same,potency estimated from few doses,[2]; [6],304 nM
same,potency estimated from few doses,[2]; [7],278 nM
same,potency estimated from few doses,"[2]; compound concentrations:100 nM and 1000 nM (sheet 'Lestaurtinib' of Supplementary Table 1),run:Lestaurtinib_02381_R2,Plate:MR004",232 nM
same,potency estimated from few doses,"[2]; compound concentrations:100 nM and 1000 nM (sheet 'Lestaurtinib' of Supplementary Table 1),run:Lestaurtinib_02407_R2,Plate:MR005",132 nM
same,potency estimated from few doses,"[2]; compound concentrations:100 nM and 1000 nM (sheet 'Lestaurtinib' of Supplementary Table 1),run:Lestaurtinib_02407_R3,Plate:MR005",268 nM
same,potency estimated from few doses,"[2]; compound concentrations:100 nM and 1000 nM (sheet 'Lestaurtinib' of Supplementary Table 1),run:Lestaurtinib_02422_R1,Plate:MR006",157 nM
same,potency estimated from few doses,[2]; [8],26.5 nM
same,potency estimated from few doses,"[2]; compound concentrations:100 nM and 1000 nM (sheet 'Lestaurtinib' of Supplementary Table 1),run:Lestaurtinib_02438_R2,Plate:MR008",158 nM
